The whole screen tested about 360,000 compounds, of which about 3,500 (0.97%) were called active. Shown is part of a subset that was picked to be rich in actives. A number with no mark means an inactive call.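 Rule for the calls: active = activation above a per-plate cutoff, the mean activation of sample wells on that plate plus 3 SD (cut at about 8% in these data); inactive = the rest.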
Each compound was assayed against Melanocortin receptor 4 (Homo sapiens) (UniProt P32245) (assay: MC4R agonists recruiting beta-arrestin, primary screen, cell-based, luminescence, agonist arm of biased-ligand search (AID 540308)). Settings: U2OS MC4R beta-arrestin complementation, at 8.9 µM, stronger effect = higher value, percent of melanotan II response, DMSO zero.
Chain of Melanocortin receptor 4 (Homo sapiens) (P32245 whole entry, looked up): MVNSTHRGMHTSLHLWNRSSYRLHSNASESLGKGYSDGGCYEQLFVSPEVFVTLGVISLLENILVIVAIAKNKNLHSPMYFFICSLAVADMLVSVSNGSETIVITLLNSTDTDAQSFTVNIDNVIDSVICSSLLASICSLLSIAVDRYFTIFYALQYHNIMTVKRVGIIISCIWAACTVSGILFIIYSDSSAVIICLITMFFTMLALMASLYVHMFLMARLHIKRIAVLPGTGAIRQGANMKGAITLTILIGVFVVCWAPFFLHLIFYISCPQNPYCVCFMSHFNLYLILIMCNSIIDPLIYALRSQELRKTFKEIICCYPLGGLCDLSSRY

Compound | activation
CCOc1ccc(NC(=O)COc2ccc(C(=O)N3CCC(C(N)=O)CC3)cc2OC)cc1 | -1.74%
CCOC(=O)c1cc(=O)c2ccc(OCc3ccccc3)cc2o1 | -0.49%
O=C(/C=C/c1c(Cl)cccc1Cl)NCc1ccccc1 | 19.2% (active)
O=C(NC(=S)Nc1ccc(S(=O)(=O)Nc2ncccn2)cc1)c1cccc(Br)c1 | -2.77%
OC(c1ccccc1)c1nc(/C=C/c2ccc(C(F)(F)F)cc2)cs1 (stereo not given) | 1.43%
Cc1ccc(C)c(N2CCN(C(=O)CCCCCn3c(=S)[nH]c4ccc(N5CCOCC5)cc4c3=O)CC2)c1 | -2.66%
CCCNC(=O)C1(C)CCCN(Cc2c(C)nn(-c3ccccc3)c2C)C1 (stereo not given) | 0.24%
CC(C)c1ccc(CC(=O)N2CCC2(C)C(=O)NS(=O)(=O)c2ccc(C(C)(C)C)cc2)cc1 (stereo not given) | 0.36%
CCCNC(=O)c1cc(C2CCCCN2S(=O)(=O)c2cn(C)cn2)on1 (stereo not given) | -0.95%
O=C(Nc1cccn(Cc2ccccc2Cl)c1=O)NC1CCCCC1 | -3.02%
Cc1nc(C(F)(F)F)ccc1C(=O)N1CCC1(C)C(=O)NS(=O)(=O)c1ccccc1 (stereo not given) | -2.41%
CCOC(=O)c1[nH]c2c(c1-c1ccccc1)C(=O)CC(c1ccc(Cl)cc1)C2 (stereo not given) | 13.1% (active)
O=C(OCc1cn(-c2ccc(Cl)c(Cl)c2)nn1)c1ccccc1Cl | 16.5% (active)
CC(C)Oc1c(Br)cc(Br)cc1/C=N/NC(N)=S | 22.7% (active)
O=c1[nH]cnc2c1c(-c1ccccc1)cn2-c1ccc(F)cc1 | 8.69% (active)
CN(C)CCCN(C(=O)c1ccc(S(=O)(=O)N2CCCCCC2)cc1)c1nc2ccc(Br)cc2s1 | 9.74% (active)
CC12CCC(=O)C=C1CCC1C2C(O)CC2(C)C1CCC2(O)C(O)CO (stereo not given) | -0.23%
CCOc1ccc(CNC(=O)C2CCCN(c3nnc(C)c4c(C)n(-c5ccccc5)nc34)C2)cc1 (stereo not given) | 5.34%
O=C(NCCNc1ccc([N+](=O)[O-])cc1)c1cccc2c(Br)cccc12 | 8.32% (active)
Cc1cc(C)cc(C(=O)OCC(=O)NCCNC(=O)COC(=O)c2cc(C)cc(C)c2)c1 | 12% (active)

Compound | activation
COc1ccc(OCC(=O)Nc2ccc(N3CCC(C)CC3)cc2)cc1 | 10.2% (active)
CC(C)Nc1nc(NCCOc2ccccc2Cl)c2sccc2n1 | -1.08%
CCCn1c(C)cc(/C=C(\C#N)C(=O)OCC(=O)Nc2cc(OC)c(OC)c(OC)c2)c1C | 1.33%
O=C(Nc1ccc(Cl)cc1)c1csc([C@@H]2O[C@H](CO)[C@H](O)[C@H](O)[C@H]2O)n1 | -0.59%
CC1(C(=O)Nc2ccc3c(c2)OCCO3)CCN1C(=O)Cc1cc(F)ccc1F (stereo not given) | -0.93%
CC(C)(C)C(=O)Nc1ccc(C(=O)N/N=C/c2ccccc2OC(=O)c2ccc(Cl)cc2Cl)cc1 | -0.61%
CCN1CCC(O)(/C=C/c2ccc(C)cc2)C(C(=O)/C=C/c2ccc(C)cc2)C1 (stereo not given) | -1.73%
COc1ccc2oc(=O)cc(-c3cc4ccccc4o3)c2c1 | 8.24% (active)
CC(=O)c1ccc(NC(=O)c2sc3nc4n(c(=O)c3c2C)CCCCC4)cc1 | -2.88%
NC(c1ccccc1)c1csc(NC(=O)Nc2cccc(C(F)(F)F)c2)n1 (stereo not given) | 7.09%
COc1cccc(CN2CCC(C(=O)NC(c3ccc4c(c3)OCO4)c3ccccn3)CC2)c1 (stereo not given) | -1.26%
O=C(COC(=O)c1ccccc1Cl)NC1CCCCCCC1 | -2.78%
CC(C)Nc1ncnc2c1nnn2Cc1ccccc1 | -0.12%
CC(=O)Nc1cnc(-c2ccc(O)cc2C)cn1 | -2.1%
O=C(NCc1ccc(F)cc1)c1cc(C2CCCCN2C(=O)C2CCCCC2)on1 (stereo not given) | -0.53%
Cc1ccc2nc(-c3ccncc3)cc(C(=O)Nc3ccncc3)c2c1 | 10.5% (active)
O=C(COC(=O)c1ccccc1)Nc1ccccc1Sc1ccccc1 | -0.01%
COc1ccc(-c2ccc(C(=O)NCCN3CCOCC3)c3occc23)c(C)c1 | -2.32%
CS(=O)(=O)c1cccc(-c2ccc3nncn3c2)c1 | 0.6%
COC(=O)c1ccc(CN2C(=O)C(Cc3ccccc3)ON=C2c2ncccc2C)o1 (stereo not given) | 0.08%

Compound | activation
CN1CCN(C(=O)c2ccc(-c3cc4nc(NCc5cccnc5)n(C)c(=O)c4s3)cc2)CC1 | -1.19%
C=CCn1c(CNC(=O)c2ccco2)nnc1SCC(=O)c1ccc(OC)cc1 | -1.26%
COc1ccccc1N1CCN(C(=O)C(=O)N/N=C/c2ccccc2F)CC1 | -3.16%
COc1ccc(C(C)C)cc1-c1ccc2nncn2c1 | 0.08%
CCN1CCN(CCNC(=O)c2ccc(/C=C3/Sc4ccccc4N(Cc4cccc(C)c4)C3=O)cc2)CC1 | 13.8% (active)
CN(C(=O)CCN1C(=O)/C(=C/c2ccccc2F)SC1=S)C1CCS(=O)(=O)C1 (stereo not given) | -1.67%
COc1ccc(Cn2cccc(NC(=O)Nc3ccc(C#N)cc3)c2=O)cc1 | 8.99% (active)
COc1ccc(S(=O)(=O)NC(=O)C2(C)CCN2C(=O)c2ccccc2CCc2ccccc2)cc1 (stereo not given) | -2.22%
Cc1ccc(C(=O)Nc2c(C#N)c(C)c(C)n2Cc2ccccc2)cc1 | 0.7%
CC1(C(=O)NS(=O)(=O)c2ccccc2)CCN1C(=O)C1CCCCC1 (stereo not given) | -1.69%
Cc1ccc(S(=O)(=O)N/N=C\c2cc3c(cc2[N+](=O)[O-])OCO3)cc1 | -2.43%
O=C(CCN1CCCCC1)N=Nc1c(O)[nH]c2ccccc12 | -1.11%
CCOC(=O)C1CCCN(C(=O)c2cc(-c3cccs3)oc2C)CC1 (stereo not given) | 1.53%
CC(=O)c1cccc(-c2cnc3c(NC=O)cc(-c4cccc(C(=O)N(C)C)c4)cn23)c1 | 6.06%
COc1ccc(OC)c(NC(=O)c2cc(-c3cc(F)ccc3OCC3CCCO3)n[nH]2)c1 (stereo not given) | 2.25%
COc1cccc(C(NC(C)=O)c2nc(-c3cnc4ccccc4c3)cs2)c1 (stereo not given) | -2.35%
COc1ccc(/C=C2/SC(=O)N(CCCCCC(=O)Nc3ccccc3C(=O)O)C2=S)cc1 | -0.47%
Cc1ccc(/C=C(\C#N)C(=O)Nc2cccc3ncccc23)o1 | 0.31%
CCOc1ccc2c(c1)cc(CN(C(=O)CC)C1CCCCC1)c1nnnn12 | 0.48%
CC(=O)Nc1cccc(-c2ccnc3c2CC(C)(C(=O)NCc2ccco2)O3)c1 (stereo not given) | 0.36%

— PubChem BioAssay AID540308 (The Scripps Research Institute Molecular Screening Center, 2011)
